Results taken from PubChem BioAssay (NCATS).
Records with an inconclusive call do not appear. Entries that show only a call come without a potency. The source made the active and inactive calls. Unless noted, calls follow the shape of the dose curve; as a rule, active = well fitted curve in the direction sought with a large enough effect; inconclusive = small, poorly fitted or top-dose-only effect, or another doubt; inactive = no such curve, though single readings can be large; an effect the other way counts as inactive or inconclusive.

What was measured:
[1] = biological target: ATP-dependent 6-phosphofructokinase (Trypanosoma brucei brucei) (UniProt O15648); assay: qHTS Assay to Find Inhibitors of T. brucei phosphofructokinase: hit validation (AID 492961);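 also: luminescence reports ADP formed as PFK phosphorylates fructose-6-phosphate with ATP; series mostly up to about 51 µM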
ATP-dependent 6-phosphofructokinase (Trypanosoma brucei brucei), sequence (O15648 whole entry, looked up): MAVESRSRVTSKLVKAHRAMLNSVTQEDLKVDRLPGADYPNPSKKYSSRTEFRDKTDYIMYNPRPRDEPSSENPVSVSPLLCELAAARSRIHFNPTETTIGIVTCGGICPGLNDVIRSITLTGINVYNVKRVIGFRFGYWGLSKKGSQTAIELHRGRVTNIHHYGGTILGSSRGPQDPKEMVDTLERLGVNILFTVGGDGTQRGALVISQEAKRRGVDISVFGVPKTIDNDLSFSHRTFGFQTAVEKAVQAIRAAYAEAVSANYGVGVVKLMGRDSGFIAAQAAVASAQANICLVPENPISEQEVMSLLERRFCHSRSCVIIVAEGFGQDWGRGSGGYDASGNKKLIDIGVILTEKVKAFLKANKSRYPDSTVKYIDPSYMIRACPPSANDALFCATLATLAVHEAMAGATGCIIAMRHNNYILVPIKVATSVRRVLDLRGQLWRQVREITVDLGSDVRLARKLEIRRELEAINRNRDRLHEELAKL
In short: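 In this biochemical qHTS validation, titrated compounds were tested against 1.25 nM PFK with 0.1 mM ATP and 0.5 mM F6P. Percent activity came from controls lacking or containing enzyme.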

[2] = biological target: Cytochrome P450 3A4 (Homo sapiens) (UniProt P08684); assay: qHTS Assay for Activators of Cytochrome P450 3A4 (AID 885); also: nearly all actives have a fitted effect of over 65% in size
Cytochrome P450 3A4 (Homo sapiens), sequence (P08684 whole entry, looked up): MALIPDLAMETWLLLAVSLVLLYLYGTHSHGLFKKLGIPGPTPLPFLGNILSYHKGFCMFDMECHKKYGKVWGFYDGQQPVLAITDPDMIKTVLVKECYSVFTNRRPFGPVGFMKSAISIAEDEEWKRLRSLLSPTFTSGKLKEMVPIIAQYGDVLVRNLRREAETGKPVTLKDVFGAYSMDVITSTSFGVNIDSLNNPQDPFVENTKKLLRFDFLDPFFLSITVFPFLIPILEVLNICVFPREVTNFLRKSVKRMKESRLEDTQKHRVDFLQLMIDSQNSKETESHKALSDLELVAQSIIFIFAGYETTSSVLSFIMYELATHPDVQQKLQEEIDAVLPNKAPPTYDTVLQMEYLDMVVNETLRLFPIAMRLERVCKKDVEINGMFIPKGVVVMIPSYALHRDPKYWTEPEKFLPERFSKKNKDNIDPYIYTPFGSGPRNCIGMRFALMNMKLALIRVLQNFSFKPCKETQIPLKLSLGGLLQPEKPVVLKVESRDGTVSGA
In short: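 Steps: enzyme/substrate mix dispensed; compound added, 10 min RT; NADPH regeneration solution added, 60 min RT; luciferin detection buffer stops reaction; 20 min later luminescence measured.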

[3] = biological target: Cytochrome P450 2D6 (Homo sapiens) (UniProt P10635); assay: qHTS Assay for Inhibitors and Substrates of Cytochrome P450 2D6 (AID 891); also: nearly all actives have a fitted effect of over 60% in size; also: potency is read from the fitted curve at half-maximal effect
Cytochrome P450 2D6 (Homo sapiens), sequence (P10635 whole entry, looked up): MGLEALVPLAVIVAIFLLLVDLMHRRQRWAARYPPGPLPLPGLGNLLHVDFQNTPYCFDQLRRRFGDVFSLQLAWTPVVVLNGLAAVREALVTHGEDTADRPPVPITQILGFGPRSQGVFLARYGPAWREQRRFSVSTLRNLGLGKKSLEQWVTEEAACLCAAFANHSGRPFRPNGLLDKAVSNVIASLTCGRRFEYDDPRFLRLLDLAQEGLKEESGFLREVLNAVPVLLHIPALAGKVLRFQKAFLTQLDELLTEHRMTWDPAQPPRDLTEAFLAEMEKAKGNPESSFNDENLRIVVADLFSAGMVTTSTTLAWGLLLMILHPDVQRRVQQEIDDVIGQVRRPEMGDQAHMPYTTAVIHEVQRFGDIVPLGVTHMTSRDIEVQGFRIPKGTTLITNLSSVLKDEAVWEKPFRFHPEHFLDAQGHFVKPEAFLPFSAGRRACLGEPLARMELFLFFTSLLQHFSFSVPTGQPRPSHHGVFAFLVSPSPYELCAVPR
In short: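 Human CYP2D6 (5 nM) with 30 uM Luciferin-ME EGE (at Km) in 100 mM KPO4, compound preincubated 10 min, then NADPH regeneration system for 60 min at room temperature. Luciferin read by luminescence; normalized to 1.43 uM quinidine.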

[4] = S16 Schwann cell PMP22 intronic element firefly luciferase assay (AID 624032); also: series mostly up to about 58 µM; nearly all actives have a fitted effect of over 30% in size
In short: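 Luciferase reporter of PMP22 intronic-element expression in stably transfected S16 rat Schwann cells, read by ONE-Glo luminescence after 24 h compound exposure at 37 C. Activity scaled between DMSO (0%) and positive-control PTC124; concentration-effect curves quality-classified.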

[5] = biological target: Tyrosyl-DNA phosphodiesterase 1 (Homo sapiens) (UniProt Q9NUW8); assay: Confirmation Assay for Inhibitors of Tyrosyl-DNA Phosphodiesterase (TDP1) (AID 489007); conditions: recombinant human TDP1 enzymatic activity, dose-response; also: potency is read from the fitted curve at half-maximal effect; nearly all actives have a fitted effect of over 40% in size
Tyrosyl-DNA phosphodiesterase 1 (Homo sapiens), sequence (Q9NUW8 whole entry, looked up): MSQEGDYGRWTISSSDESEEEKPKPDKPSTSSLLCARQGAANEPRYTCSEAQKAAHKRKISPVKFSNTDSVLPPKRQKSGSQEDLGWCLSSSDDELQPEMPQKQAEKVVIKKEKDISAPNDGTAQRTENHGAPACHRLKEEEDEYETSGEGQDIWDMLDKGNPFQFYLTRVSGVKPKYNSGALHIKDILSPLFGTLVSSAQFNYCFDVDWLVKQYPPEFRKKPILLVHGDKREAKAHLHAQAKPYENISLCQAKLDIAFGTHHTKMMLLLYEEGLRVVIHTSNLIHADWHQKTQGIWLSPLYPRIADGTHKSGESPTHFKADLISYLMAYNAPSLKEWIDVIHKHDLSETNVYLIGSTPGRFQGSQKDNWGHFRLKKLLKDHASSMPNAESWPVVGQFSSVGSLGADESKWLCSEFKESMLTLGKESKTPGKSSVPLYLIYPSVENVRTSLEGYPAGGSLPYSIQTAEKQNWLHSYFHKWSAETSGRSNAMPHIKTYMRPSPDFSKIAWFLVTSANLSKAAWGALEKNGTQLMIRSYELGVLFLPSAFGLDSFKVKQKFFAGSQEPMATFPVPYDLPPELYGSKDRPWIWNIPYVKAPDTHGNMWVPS
In short: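 Confirmation of primary-screen follow-ups in a qHTS format. Substrate cleavage by Tdp1 (1 nM) of a 3'-phosphotyrosine-FITC, 5'-biotin oligo (15 nM) was monitored as decreased AlphaScreen signal after a 5 min room-temperature reaction.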

[6] = biological target: Guanine nucleotide-binding protein G(i) subunit alpha-1 (Homo sapiens) (UniProt P63096); assay: qHTS Assay for Inhibitors of RGS12 GoLoco Motif Activity (Green Fluorophore) (AID 879);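 also: negative values mean loss of peptide binding seen as reduced polarization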
Guanine nucleotide-binding protein G(i) subunit alpha-1 (Homo sapiens), sequence (P63096 whole entry, looked up): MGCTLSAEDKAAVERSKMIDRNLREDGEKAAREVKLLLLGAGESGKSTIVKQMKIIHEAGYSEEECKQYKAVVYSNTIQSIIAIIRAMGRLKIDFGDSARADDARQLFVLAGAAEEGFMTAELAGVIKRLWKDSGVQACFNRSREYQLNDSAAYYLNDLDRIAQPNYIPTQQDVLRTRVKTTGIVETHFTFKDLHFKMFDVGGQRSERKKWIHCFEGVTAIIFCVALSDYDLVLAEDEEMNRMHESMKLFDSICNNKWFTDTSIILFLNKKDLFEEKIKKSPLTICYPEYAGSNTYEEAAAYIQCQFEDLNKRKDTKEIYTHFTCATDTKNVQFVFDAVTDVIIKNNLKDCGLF
In short: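 Fluorescence polarization assay: 50 nM Gαi1 with 10 nM FITC-labeled RGS12 GoLoco peptide in 10 mM Tris pH 7.5, 150 mM NaCl, 0.1 mM GDP, 0.05% NP40, 10 min at room temperature with compound.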

[7] = qHTS Assay for Identification of Small Molecule Agonists for Thrombopoietin (TPO) Signaling Pathway (AID 917)
In short: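 Murine Ba/F3 cells expressing human TPO receptor and GPIIb-promoter luciferase, IL-3-starved overnight, given compound plus TPO at 26 pM (EC50). After 24 h at 37 C, 5% CO2, luminescence read.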

[8] = biological target: Pyruvate kinase PKM (Homo sapiens) (UniProt P14618); assay: qHTS Assay for Activators of Human Muscle Pyruvate Kinase (AID 954; active = well fitted curve in the direction sought with a large enough effect, not every such curve was filed as active)
Pyruvate kinase PKM (Homo sapiens), sequence (P14618 whole entry, looked up): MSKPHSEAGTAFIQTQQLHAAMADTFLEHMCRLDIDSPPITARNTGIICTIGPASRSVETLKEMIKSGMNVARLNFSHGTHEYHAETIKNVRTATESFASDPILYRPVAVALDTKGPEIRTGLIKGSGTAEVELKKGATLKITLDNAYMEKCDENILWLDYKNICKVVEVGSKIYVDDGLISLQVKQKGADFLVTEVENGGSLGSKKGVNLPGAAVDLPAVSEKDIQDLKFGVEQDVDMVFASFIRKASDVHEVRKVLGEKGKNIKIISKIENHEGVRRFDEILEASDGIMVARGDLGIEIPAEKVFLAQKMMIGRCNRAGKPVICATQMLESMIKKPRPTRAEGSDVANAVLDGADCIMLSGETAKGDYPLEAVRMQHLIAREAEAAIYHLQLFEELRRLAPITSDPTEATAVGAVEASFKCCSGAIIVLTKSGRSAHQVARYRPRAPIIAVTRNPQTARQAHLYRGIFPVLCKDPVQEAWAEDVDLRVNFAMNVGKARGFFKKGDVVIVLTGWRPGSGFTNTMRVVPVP
In short: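 Reaction: 0.1 nM purified PKM2 with 0.5 mM phosphoenolpyruvate and 0.1 mM ADP, room temperature, 1 h. Readout: luciferase-based ATP luminescence after stop reagent. Activators judged against a 0.3 nM enzyme column.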

[9] = biological target: Alpha-galactosidase A (Homo sapiens) (UniProt P06280); assay: Counterscreen for Glucocerebrosidase Inhibitors: qHTS Assay for Human alpha-Galactosidase at pH 4.5 (AID 992)
Alpha-galactosidase A (Homo sapiens), sequence (P06280 whole entry, looked up): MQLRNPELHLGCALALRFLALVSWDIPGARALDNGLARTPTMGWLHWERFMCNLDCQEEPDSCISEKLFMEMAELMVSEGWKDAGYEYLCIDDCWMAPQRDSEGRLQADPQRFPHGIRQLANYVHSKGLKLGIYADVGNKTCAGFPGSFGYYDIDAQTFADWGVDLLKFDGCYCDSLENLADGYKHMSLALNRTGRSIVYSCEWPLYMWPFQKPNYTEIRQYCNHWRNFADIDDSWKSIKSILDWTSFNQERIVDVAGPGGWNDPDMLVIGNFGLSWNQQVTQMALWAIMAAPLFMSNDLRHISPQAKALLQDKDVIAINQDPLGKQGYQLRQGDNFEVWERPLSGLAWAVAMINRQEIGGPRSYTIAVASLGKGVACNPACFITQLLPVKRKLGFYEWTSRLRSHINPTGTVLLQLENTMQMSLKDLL
In short: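 Concentration-response curves (0.7 nM to 77 uM final) were modeled with the Hill equation to give AC50. Reactions: 2 nM enzyme, 80 uM fluorogenic alpha-galactoside, pH 4.5 citric acid buffer, 20 min, room temperature.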

[10] = biological target: alpha-glucosidase (Oryza sativa, rice) (UniProt Q653V4); assay: Counterscreen for Glucocerebrosidase Inhibitors: qHTS Assay for Rice alpha-Glucosidase at pH 5.0 (AID 997)
In short: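 Rice alpha-glucosidase (4 nM final) with 400 uM 4-methylumbelliferyl-alpha-D-glucopyranoside in citrate buffer pH 5.0, 20 min at room temperature, stopped at pH 10; fluorescence 365/440 nm, compounds 0.7 nM–77 uM, AC50 from Hill fits.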

SMILES: CC(C)(C)NC[C@@H](O)c1ccc(O)c(CO)n1
- outcome [1]: inactive

SMILES: COc1ccccc1-c1nc(NCc2ccccc2)c2ccccc2n1
- Potency [2]: inactive
- Potency [3]: 1580 nM (active)

SMILES: C[C@]12CC[C@H]3c4ccc(O)cc4CC[C@@H]3[C@H]1CC[C@@H]2OC(=O)CCC1CCCC1
- outcome [1]: inactive

SMILES: CNc1ncncc1-c1ccc(C(=O)N(C)C)cc1
- Potency [2]: inactive

SMILES: NS(=O)(=O)c1cc2c(cc1Cl)N[C@H](Cc1ccccc1)NS2(=O)=O
- outcome [1]: inactive
- Potency [4]: inactive

SMILES: COc1ccc2cc1Oc1ccc(cc1)C[C@H]1c3cc(c(OC)cc3CCN1C)Oc1c(OC)c(OC)cc3c1[C@@H](C2)N(C)CC3
- Potency [3]: inactive

SMILES: CN(C)c1ccc(-c2cc(NCc3ccccc3)ncn2)cc1
- Potency [2]: inactive

SMILES: CN(C)c1ccc(-c2nc(N3CCNCC3)c3ccccc3n2)cc1
- Potency [2]: inactive

SMILES: CN(C)[C@H]1C(=O)C(C(=O)NCN2CCCC2)=C(O)[C@]2(O)C(=O)C3=C(O)c4c(O)cccc4[C@](C)(O)[C@H]3C[C@H]12
- Potency [5]: 79.4 nM (active)
- Potency [4]: inactive

SMILES: Cc1cn([C@H]2C[C@H](N=[N+]=[N-])[C@H](CO)O2)c(=O)[nH]c1=O
- outcome [6]: inactive
- outcome [7]: inactive
- outcome [8]: inactive
- outcome [9]: inactive
- Potency [10]: inactive
- Potency [4]: inactive
